Results filed as inconclusive are left out. A number with no mark means an inactive call. Calls follow the shape of the dose curve; as a rule, active = well fitted curve in the direction sought with a large enough effect; inconclusive = small, poorly fitted or top-dose-only effect, or another doubt; inactive = no such curve, though single readings can be large or run the other way.
Assay: qHTS Assay for Identifying Gametocytocidal Compounds (AID 743244);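 also: actives lower the fluorescent signal which means gametocytes are killed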
Conditions: P. falciparum 3D7 stage III-V gametocytes, alamarBlue, 72 h; active compounds read low
Excerpt: Malaria cases and deaths have dropped 50% in 29 countries since 2000 due to the combined effects of long-lasting insecticidal bednets, indoor residual spraying, and artemisinin-based combination therapies (ACTs). This success has raised hopes for malaria eradication and consequently stimulated interest in developing new reagents that block gametocyte transmission such as novel and safe gametocytocidal drugs. However, previous drug development efforts have focused primarily on the asexual parasites that cause symptoms, but not malaria transmission. Consequently, patients can remain infectious for weeks after the clearance of asexual parasites and clinical symptoms. To be transmitted from person to person via a mosquito, the parasites must switch from asexual to sexual development and produce male and female gametocytes. Malaria gametocytes consist of five stages (I, II, III, IV and V). The late stage gametocytes (III, IV and V) are difficult to be cultured in vitro and the long lifespan of mature gametocytes allows them being transmitted from host to mosquitoes unless they are completely eliminated by gametocytocidal agents. To identify gametocytocidal compounds which are capable of killing late stage P. falciparum gametocytes, a high throughput gametocyte viability assay was employed. This assay uses oxidoreduction indicator, alamarBlue, as a general measure of metabolic activity of gametocytes. Within live cells, the nonfluorescent resazurin is reduced to resorufin, a bright red fluorescence dye. Fluorescence decreases upon treatment of gametocytocidal compounds. P. falciparum gametocyte (3D7 strain) was used in this study.
The 1536-well gametocycidal viability assay was based on the previous method of Tanaka et al. Stage III-V gametocytes were tested against three compound libraries, including 4265 compounds from NCGC pharmaceutical collection, 400 from Malaria Box library, and 550 from an internal collection of kinase inhibitors. Briefly, 2.5 ul/well incomplete medium was dispensed into each well of 1,536-well plates using the Multidrop Combi followed by 23 nl compound transferring using the NX-TR Pintool (WAKO Scientific Solutions, San Diego, CA). Then, 2.5 ul/well of gametocytes was dispensed with a seeding density of 20,000 cells/well using the Multidrop Combi. The assay plates were incubated for 72 h at 37C with 5% CO2. After addition of 5 ul/well of 2X AlamarBlue dye (Life Technologies, cat. no. DAL1100), the plates were incubated for 24 h at 37C with 5% CO2 and then were read in a fluorescence detection mode (Ex = 525 nm, Em = 598 nm) on a ViewLux plate reader (PerkinElmer).
% is scaled to controls: 0 for no effect and ±100 for the full control effect.

SMILES | max response [%]
CN(C)c1cc(NC(=O)CNC(C)(C)C)c(O)c2c1C[C@H]1C[C@H]3[C@H](N(C)C)C(=O)C(C(N)=O)=C(O)[C@@]3(O)C(=O)C1=C2O | 7.63
CC(O)[C@@H]1NC(=O)[C@H](CCCCN)NC(=O)[C@@H](Cc2c[nH]c3ccccc23)NC(=O)[C@H](Cc2ccccc2)NC(=O)[C@@H](NC(=O)[C@H](N)Cc2ccccc2)CSSC[C@@H](C(=O)N[C@H](CO)[C@@H](C)O)NC1=O (stereo not given in full) | -8.72
CCCCCCCCCCCCCCCC(=O)O[C@@H]1[C@@H](O)[C@@H](O)[C@@H]([C@H](NC(=O)[C@@H]2C[C@@H](CCC)CN2C)[C@H](C)Cl)O[C@@H]1SC | -16.5
C/C=C/C1=C(C(=O)O)N2C(=O)[C@@H](NC(=O)[C@H](N)c3ccc(O)cc3)[C@H]2SC1 | 9.08
C=C1C(=C/C=C2\CCC[C@]3(C)[C@@H]([C@H](C)CCCC(C)C)CC[C@@H]23)C[C@@H](O)C[C@@H]1O | -2.16
O=C(O)[C@H]1/C(=C/CO)O[C@@H]2CC(=O)N21 | 8.98
N[C@H]1CN(c2c(F)cc3c(=O)c(C(=O)O)cn(C4C[C@H]4F)c3c2Cl)CC12CC2 (stereo not given in full) | -6.9
NC[C@@H]1O[C@H](O[C@H]2[C@@H](O)[C@H](O[C@@H]3[C@@H](O)[C@H](N)C[C@H](N)[C@H]3O[C@H]3O[C@H](CN)[C@@H](O)[C@H](O)[C@H]3N)O[C@@H]2CO)[C@H](N)[C@@H](O)[C@@H]1O | -12
CC[C@]1(O)CC2CN(CCc3c([nH]c4ccccc34)[C@@](C(=O)OC)(c3cc4c(cc3OC)N(C)[C@H]3[C@@](O)(C(N)=O)[C@H](O)[C@]5(CC)C=CCN6CC[C@]43[C@@H]65)C2)C1 (stereo not given in full) | -7.92
CCCCC(F)(F)[C@@]1(O)CC[C@H]2[C@@H](CC(=O)[C@@H]2CCCCCCC(=O)O)O1 | 2.98
